Shown is part of a subset that was picked to be rich in hits.
BL2 CD40 inh – CD40 pathway inhibition in BL2 cells | inhibition, % at 10 µM | 83,000 compounds, 0.94% hits | AID 1053188 | BL2 NF-kB luciferase reporter, CD40L-induced, 4 h;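 active means mean inhibition of at least 50% with a set share of replicates also reaching that level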;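 further: 0% = neutral control wells and 100% = IKK inhibitor VII at 50 µM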
The depositor's hits bear a star; [ ] = dose if it differs, or a comment.

SMILES | BL2 CD40 inh
C[C@H](CO)N1C[C@H](C)[C@H](CN(C)Cc2ccc(-c3ccccc3)cc2)OCc2ccccc2-c2ccccc2C1=O | 6.1
CNc1ccc(C(=O)OCC(=O)NC(=O)NC2CCCCC2)cc1[N+](=O)[O-] | 2.5
Cc1ccccc1C(=O)N1CCC(C(=O)Nc2nccs2)CC1 | -13.1
CN(C)C(=O)[C@H]1[C@H](CO)[C@H]2Cn3c(ccc(C4=CCCC4)c3=O)[C@@H]1N2CC1CC1 | -1.6
CC(=O)Nc1cccc2c1O[C@H](CN(C)C(=O)OC(C)(C)C)[C@H](C)CN(C)C2=O | -1.3
Cc1noc(C)c1S(=O)(=O)N(C)C[C@H]1OCc2ccccc2-c2c(n(C)c3ccccc23)C(=O)N([C@@H](C)CO)C[C@H]1C | 65.2*[25 µM]
CCCSc1nc(C)c2cc(C)cc(C)c2n1 | 7.9
Cc1cc(Sc2nnc(/N=C/N(C)C)s2)c2ccccc2n1 | 83.6*
CCOC(=O)c1nn(-c2ccc(F)cc2)c(=O)cc1OCC(=O)Nc1cccc(C)c1 | 12.5
N#C[C@H]1[C@H](c2ccccc2)[C@H](CO)N1C(=O)Nc1cccc(F)c1 | -4.9[25 µM]
COc1ccc(S(=O)(=O)Nc2ccc3c(c2)C(=O)N([C@@H](C)CO)C[C@@H](C)[C@@H](CN(C)Cc2ccc(C(F)(F)F)cc2)OCCCC[C@@H](C)O3)cc1 | 56.8*[25 µM]
COc1ccc(C#Cc2ccc([C@H]3[C@H]4CN(C(=O)c5ccncc5)CCCCN4[C@H]3CO)cc2)cc1 | 52.5*[25 µM]
C[C@H](O)C#Cc1ccc([C@@H]2[C@H]3CN(C(=O)c4cccc(F)c4)CCCCN3[C@H]2CO)cc1 | 0.9[25 µM]
CO[C@H]1CN(C)C(=O)c2cc(NS(C)(=O)=O)ccc2OC[C@@H](C)N(C(=O)C2CCCC2)C[C@@H]1C | -24.4
COCC#Cc1ccc([C@H]2[C@H]3CN(C(=O)C4CCCCC4)CC(=O)N3[C@H]2CO)cc1 | 2.3[25 µM]
N#C[C@H]1[C@@H](c2ccc(C#CC3CCCCC3)cc2)[C@H](CO)N1C(=O)Nc1ccc(F)cc1 | 54.9*[25 µM]
O=C(NC1CC1)c1ccc(-c2nc3ccccc3s2)s1 | 75.4*
FC(F)(F)c1cnc(-c2cnc3c(-c4ccc(Cl)cc4)cnn3c2)c(Cl)c1 | 0.3
CN(C[C@H]1N[C@@H](CO)[C@H]1c1ccc(C2=CCCCC2)cc1)S(C)(=O)=O | 1.4
O=C(Nc1ccc2c(c1)OCO2)N[C@@H]1CC[C@@H](CCNC(=O)C2CC2)O[C@H]1CO | -10.2
CO[C@H](CN(C)S(=O)(=O)c1ccc(Cl)cc1)[C@H](C)CN(Cc1ccccc1Cl)[C@H](C)CO | 9.5
CC(C)CCCCCCCCCCCCC(=O)NCC(=O)NC1C(O)C(O)C(Nc2ncnc3nc[nH]c23)OC1C(O)CO (stereo unspecified) | 104.1*
COc1ccc(-c2cc(C(=O)N3CCCC3)no2)cc1OC | -79.8
O=C(c1ccc([N+](=O)[O-])o1)N1CCN(c2nc3c(Cl)cccc3s2)CC1 | 13.7
COc1ccccc1C#Cc1ccc([C@H]2[C@@H](CO)N3CCCCN(CCC(F)(F)F)C[C@H]23)cc1 | -4.6[25 µM]
SMILES | BL2 CD40 inh
C[C@@H]1CN([C@H](C)CO)C(=O)Cc2cc(NS(=O)(=O)c3ccc(F)cc3)ccc2O[C@@H]1CN(C)Cc1ccncc1 | 2.8[25 µM]
COc1ccc(/C=C2/CCC(CN3CCOCC3)C2=O)cc1 (stereo unspecified) | 73.7*
CCCC(C)Sc1nc2c([nH]1)c(=S)n(C)c(=O)n2C (stereo unspecified) | 93.3*
CN1C(=O)c2cc(NC(=O)C3CCCCC3)ccc2OC[C@@H]2O[C@H](CC(=O)NCC3CCCCC3)CC[C@@H]21 | 5.2
O=C(COc1ccc2c(c1)OCO2)Nc1nccs1 | 46.6*
Cc1ccccc1S(=O)(=O)N1[C@H](C#N)[C@H](c2ccc(C#CC3CCCC3)cc2)[C@@H]1CO | -7.6
CCOc1cc(/C=C(/C#N)C(N)=O)cc(CSc2ccccc2)c1O | -10.2[25 µM]
CC(C)NC(=O)N1[C@H](CO)[C@H](c2ccc(C#CC3CCCCC3)cc2)[C@@H]1C#N | 11.8
CC(=O)Nc1ccc(S(=O)(=O)N(CCCN2CCOCC2)Cc2cccs2)cc1 | 3.1
Oc1ccccc1-c1cc(-c2ccc3c(c2)OCCO3)n[nH]1 | 54.3*
COc1ccc(CCNC(=O)COC(=O)c2cccs2)cc1 | 1.4
COc1ccccc1CN1C[C@@H]2N[C@H](C1)C2c1ccc(/C=C/c2ccccc2)cc1 (stereo partly specified) | 32.7
CC(=O)NCCc1ccc(C(=O)COC(=O)c2cccn2C)cc1 | 38.7
C[C@@H]1CN([C@H](C)CO)C(=O)c2c(c3ccccc3n2C)-c2ccccc2CO[C@H]1CN(C)S(=O)(=O)c1ccc(C(F)(F)F)cc1 | -4.1
Cc1nc2ccccc2c(=O)n1CCN1CCOCC1 | -3.8
CN1c2ccc(-c3cccc(F)c3)cc2[C@@H]2[C@@H](CCN2C(=O)C2CCC2)[C@H]1CO | -18.9[25 µM]
O=C(C1CCCC1)N1CC[C@H]2[C@H](CO)Nc3ccc(Br)cc3[C@H]21 | -6.7
CCCNC(=O)N1[C@H](C#N)[C@@H](c2ccc(-c3ccccc3F)cc2)[C@H]1CO | 8.5[25 µM]
Cc1noc(C)c1S(=O)(=O)N(C)C[C@H]1OCc2ccccc2-c2c(n(C)c3ccccc23)C(=O)N([C@@H](C)CO)C[C@@H]1C | 31.7[25 µM]
c1ccc2c(c1)Sc1ccccc1-n1cnnc1-2 | 0.5
O=C(C[C@@H]1CC[C@@H]2NC[C@@H](O)COC[C@H]2O1)NCCN1CCCC1 | 0.7
CO[C@@H](CN(C)Cc1ccc2c(c1)OCO2)[C@@H](C)CN(C(=O)Nc1ccc(F)cc1)[C@H](C)CO | -1.2[25 µM]
O=C(C1CCCC1)N1CC(=O)N2[C@H](C1)[C@H](c1ccc(C#CCc3ccccc3)cc1)[C@@H]2CO | 23.9
Cc1cc(C)nc(NC(N)=NCCc2c[nH]c3ccccc23)n1 | 66.1*
COc1ccc(NC(=O)Nc2ccc3c(c2)[C@H]2C[C@@H](CC(=O)N4CCN(C)CC4)O[C@H](CO)[C@H]2O3)cc1 | 2.7[25 µM]
SMILES | BL2 CD40 inh
CN(C)C(=O)c1ccc(-c2ccc([C@@H]3[C@@H](C#N)N(C(=O)Cc4ccccn4)[C@H]3CO)cc2)cc1 | -7.0[25 µM]
COc1ccc(S(=O)(=O)N(C)C[C@@H]2Oc3ccc(NC(=O)CCN4CCOCC4)cc3CC(=O)N([C@@H](C)CO)C[C@H]2C)cc1 | -6.4[25 µM]
CCN1[C@@H]2Cn3c(ccc(-c4ccccc4F)c3=O)[C@H]1[C@@H](C(=O)N1CCCCC1)[C@@H]2CO | -6.2[25 µM]
CN1C(=O)c2cc(NC(=O)C3CCC3)ccc2OC[C@H]2O[C@H](CC(=O)NCc3ccccc3F)CC[C@@H]21 | -3.7
O=C(Nc1nnc(C2CCCCC2)s1)C1CC(=O)N(c2ccccc2)C1 (stereo unspecified) | 13.1
O=C(C[C@@H]1CC[C@@H]2[C@H](COC[C@H](O)CN2CC2CCCC2)O1)NCc1ccc(Cl)cc1 | 8.6
CC(C)NC(=O)N(C)C[C@H]1Oc2ccc(N)cc2CC(=O)N(C)C[C@@H]1C | -1.9
OC(c1cc(-c2cccc(Cl)c2)nc2ccccc12)C1CCCCN1 (stereo unspecified) | 65.0*
O=C(C[C@@H]1CC[C@H]2NC[C@H](O)COC[C@@H]2O1)NCc1ccc2c(c1)OCO2 | -0.9[25 µM]
COCCNC(=O)C1CCCN(Cc2ccc(C(C)C)cc2)CC1 (stereo unspecified) | 6.7
CN1C[C@@H]2[C@H](c3ccccc31)[C@H](CO)N2C(=O)CN1CCOCC1 | -1.3[25 µM]
Cc1cc(C(N)=O)c2ccccc2n1 | 5.4
C[C@H]1CN([C@@H](C)CO)C(=O)c2c(c3ccccc3n2C)-c2ccccc2CO[C@@H]1CN(C)C(=O)[C@H]1CCCN1C | -8.1[25 µM]
Cc1ccc(NC(=O)c2cc(-c3ccccc3)nn2-c2ccccc2)cc1 | -3.3

Screening data deposited in PubChem by Broad Institute.
